Screening results as filed in PubChem.
A selection: hits, their analogues and other compounds. The true share with any hit is near 0.92%.
RECQ1 inh – blocks DNA unwinding by human RECQ1 | P46063 | RECQ1 DNA unwinding, red fluorescence kinetic read | Potency, µM (titrated, usually from 57.3 µM), inactives show at the highest dose activity, negative = inhibition, actives largely listed as inhibitors | 240,000 tested, 0.54% active;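 further: plate controls were vehicle for no effect and no enzyme for full effect; nearly all actives have a fitted effect of over 30% in size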
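50 nM RECQ1T1 preincubated 15 min with compound in Tris pH 8.0 buffer with MgCl2, DTT, Tween-20 and 2.5 ug/ml poly(dI-dC); started with 200 nM TAMRA/BHQ-2 forked duplex and 2 mM ATP. Unwinding read as fluorescence (525/598 nm), two reads 2 h apart.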
FEN1 inh – blocks human flap endonuclease 1. Potency, µM (top dose mostly 114 µM), for inactives: at the highest dose activity change, negative = inhibition, usual class: inhibitors. AID 588795. 390,000 tested, 0.35% active. Recombinant FEN1 flap cleavage, fluorescence, 15 min. P39748; further: nearly all actives have a fitted effect of over 65% in size
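Recombinant FEN1 (10 nM) was preincubated with pin-transferred compounds for 15 min at room temperature, then flap DNA substrate (50 nM final) was added. Plates were read at 0 and 15 min, and normalized concentration–response data were fitted to a four-parameter Hill equation.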
BLM inh – blocks DNA unwinding by human BLM helicase. P54132. recombinant BLM DNA unwinding, fluorescence dequenching. Potency, µM (series often up to 56.1 µM), without a hit: at the highest dose activity change, negative = inhibition, actives largely listed as inhibitors. 350,000 tested, 0.2% active. AID 2528;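 further: plate controls were vehicle for no effect and no enzyme for full effect; nearly all actives have a fitted effect of over 35% in size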
APE1 inh – blocks human APE1 abasic DNA cleavage; recombinant APE1, TAMRA/BHQ-2 abasic DNA cleavage fluorescence; P27695; Potency, µM (series often up to 65.8 µM), without a hit: at the top dose activity change, negative = inhibition, usual class: inhibitors; 350,000 tested, 0.35% active;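 further: plate controls were vehicle for no effect and reference inhibitor for full effect; nearly all actives have a fitted effect of over 55% in size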
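APE1 at 0.75 nM final was preincubated with compound 15 min at room temperature, then 50 nM double-stranded THF abasic-site substrate (5'-TAMRA/3'-BHQ-2) was added. Fluorescence (ex 525/em 598 nm) was read kinetically; third-minus-first read gave activity.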
TDP1 block – inhibitors of human tyrosyl-DNA phosphodiesterase TDP1; Potency, µM (titrated, usually from 130 µM), inactives show at the highest dose activity change, negative = inhibition, most hits filed as inhibitors; Q9NUW8; recombinant TDP1, AlphaScreen DNA substrate cleavage; 350,000 tested, 0.28% active; further: nearly all actives have a fitted effect of over 40% in size
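Steps: enzyme plus compound, 15 min RT; add biotin/phosphotyrosine-FITC oligonucleotide (15 nM final), react 5 min; add donor/acceptor beads (10 ug/ml final), 10 min; read AlphaScreen. Tdp1 at 1 nM final.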
Active calls of the source: *; i = inactive; ? = inconclusive; · = not tested or not shown; [ ] = remark or other dose. The call rests on the fitted dose curve; in most records, active means well fitted curve in the direction sought with a large enough effect; inconclusive means small, poorly fitted or top-dose-only effect, or another doubt; inactive means no such curve, though single readings can be large; an effect the other way counts as inactive or inconclusive. Unless noted, on the % scale 0 is the no-effect control and ±100 the full control effect; potency means the concentration at half of the fitted maximal effect.

SMILES | RECQ1 inh | FEN1 inh | BLM inh | APE1 inh | TDP1 block
CCN1CCN(Cc2ccc(NC(=O)c3ccc(C)c(/C=C/c4cnc(Nc5cc(N6CCNCC6)nc(C)n5)cn4)c3)cc2C(F)(F)F)CC1 | · | 12.6µM* | 33.3% | ? | ·
CCC(=O)NC(c1ccc(C)s1)c1cc(Cl)c2cccnc2c1O (configuration not stated) | · | · | · | · | 0.1%
CCNc1cc(N2CCN(C3CCCCC3)CC2)c2noc3c2c1C(=O)c1ccccc1-3 | · | 5.9% | -3.2% | · | 9.0%
CC(C)=CC[C@@H](O)C1=CC(=O)c2c(O)ccc(O)c2C1=O | 10µM* | · | · | 7.08µM* | 20.7%
Cc1cc(Cn2cnc3c(cnn3C(C)(C)C)c2=O)ccc1F | · | -12.4% | · | -0.7% | ·
COc1cccc(/C=C2/Sc3ccc(C(=O)NCCN4CCCCCC4)cc3NC2=O)c1 | · | 50.1µM* | 34.1% | -21.0% | 3.1%
O=C(O)c1cc(-c2ccc(/C=c3\sc4nc5ccc(Br)cc5n4c3=O)o2)ccc1Cl | · | · | -26.9% | 2.67µM* | ·
Cc1ccc(-n2ncc3c(Nc4cccc(C(F)(F)F)c4)ncnc32)cc1C | · | 15.2% | -7.3% | · | 2.6%
Cc1cccc(-n2c(Cc3ccccc3)nnc2SCc2nc(-c3cccs3)no2)c1 | · | -14.1% | -5.0% | · | 2.5%
S=c1[nH]nc(COc2ccccc2)n1/N=C/C=C/c1ccco1 | 31.6µM* | -33.9% | -24.1% | ? | ·
CCc1ccc(C(=O)c2cn(CC(=O)NCCc3ccccc3)c3nc(C)ccc3c2=O)cc1 | · | -6.3% | -11.4% | · | 2.6%
CCCCCCCCCCCC1=C(O)C(=O)C=C(O)C1=O | -11.9% | ? | -6.5% | ? | 25.8%[56.1 µM]
CCOC(=O)C1CCCN(CCC(=O)Nc2ccc(OC)cc2OC)C1 (configuration not stated) | · | 15.3% | -1.2% | · | -4.0%[12.3 µM]
O=C(Nc1cccnc1Cl)c1ccc(=O)oc1 | ? | 20µM* | 55.5% | 31.6µM* | ·
Cn1c(N)c(C(=O)COC(=O)CSc2ccc(Cl)cc2)c(=O)n(C)c1=O | 8.5% | -5.1% | 3.0% | 17.7% | 0.0%
Cc1ccc(C(=O)CNc2cc(C)ccc2C)cc1 | · | -15.8% | 3.1% | -4.4% | ·
Nc1ccc(/C=C2\C=Cc3ccccc32)cc1 | · | -22.0% | · | · | ·
CCn1c(=O)c([N+](=O)[O-])c(Cl)c2ccccc21 | -2.8% | ? | -4.9% | 0.0% | 3.0%
Cc1ccc(NC(=O)c2c3c(nc4ccccc24)CCC3)cc1 | -3.7% | 1.6% | -0.5% | -3.9% | 0.0%
COC1=CC(=O)C(O)=C(CCCCCCC/C=C/CCCCCCCC2=C(O)C(=O)C=C(OC)C2=O)C1=O | · | 20µM* | · | · | ·
O=C1C=C(N2CCOCC2)c2ccccc2C1=O | · | -18.4% | 8.91µM* | 14.3% | ·
CCn1cc2nc(SCc3cc(C)ccc3C)n(CCc3ccccc3)c(=O)c2n1 | · | -23.7% | -12.3% | · | 2.6%
Cc1ccc(/C=C2/SC(=S)N(C3CCCCC3)C2=O)o1 | · | 2.5% | 0.0% | 77.7% | 10.0%
O=C(O)c1ccc(COc2ccccc2/C=C2\NC(=O)N(Cc3ccccc3F)C2=O)cc1 | -3.4% | -13.8% | -0.1% | 3.2% | 0.0%
Cc1ccc(N2CCN(C(=O)c3ccccc3NC(=O)C3CC=CCC3C(=O)O)CC2)cc1 (configuration not stated) | -3.9% | -0.6% | -1.8% | -0.3% | -5.3%
SMILES | RECQ1 inh | FEN1 inh | BLM inh | APE1 inh | TDP1 block
O=c1c([N+](=O)[O-])c(O)c2ccccc2n1Cc1ccccc1 | · | 11.2µM* | -5.4% | 9.9% | ·
CC1CCCCC1NC(=O)COC(=O)c1c2c(nc3ccccc13)/C(=C\c1ccco1)CC2 (configuration not stated) | · | 50.1µM* | · | · | ·
Cc1ccc(S(=O)(=O)/N=C2\C=C(Nc3cccc(C(=O)O)c3)C(=O)c3ccccc32)cc1 | · | ? | 20µM* | -13.2% | 11.3%
O=C(O)c1ccc(N/N=C/c2ccc(-c3cc(Cl)ccc3Cl)o2)cc1 | -20.5% | 79.4µM* | -14.6% | ? | 70.8µM*
Cc1ccc(CNc2ncnc3nc[nH]c23)cc1 | · | 3.2% | · | · | 0.2%
Cc1c(O)c2ccccc2oc1=O | i | -5.3% | -0.7% | 12.4% | ·
O=C(O)c1cc(S(=O)(=O)N2CCN(S(=O)(=O)c3ccc4ccccc4c3)CC2)ccc1Br | · | -10.4% | · | -15.1% | 35.5µM*
COc1ccccc1CNc1ncncc1-c1ccccc1C | -13.2% | · | 4.5% | -5.3% | 31.6µM*
Cc1cccc(NC(=O)CN2CCN(C(=O)c3ccc(OCc4cn5ccccc5n4)cc3)CC2)c1C | · | 20.0% | · | -7.9% | 44.7µM*
CCOC(=O)c1cc(-c2ccc(/C=C3/C(=O)N(c4ccc(C(=O)O)cc4)N=C3C)o2)ccc1Cl | · | -21.5% | -0.5% | 8.44µM* | ·
COc1cccc(CNC(=O)C2CCN(Cc3cc4ccccc4n3Cc3ccccc3)CC2)c1OC | · | 12.5% | -6.9% | · | 8.3%
CC(C)c1nnc(NC(=O)C2CCN(C(=O)C(C)(C)C)CC2)s1 | · | -9.8% | · | · | ·
O=[N+]([O-])c1ccc(Nc2nc(NC3CCCCC3)nc(N3CCCC3)n2)cc1 | -8.2% | -6.3% | 28.2µM* | 0.0% | 7.9%
Cc1ccc(S(=O)(=O)/N=C2\C=C(Nc3cccc(C(=O)O)c3)C(=O)c3ccccc32)c(C)c1 | · | 70.8µM* | 25.1µM* | 52.7% | 9.4%
Oc1c(Br)cc(/C=N/n2c(-c3ccccc3)n[nH]c2=S)c(Br)c1O | · | · | 0.794µM* | 0.423µM* | ?
O=C(O)c1ccc2c(=O)n3cc(C(=O)c4ccccc4O)cc(Cl)c3nc2c1 | 12.6% | 35.5µM* | -3.9% | -6.0% | ·
COc1cccc(/C=N/Nc2nc(Nc3ccc([N+](=O)[O-])cc3)nc(N3CCCC3)n2)c1O | ? | -24.5% | 28.2µM* | -11.8% | 10.0%
CC(=O)NC1=NC(=O)/C(=C/c2cn(C(C)=O)nc2-c2ccccc2)S1 | -3.9% | ? | -1.6% | 1.4% | ·
Cc1nc2ccn(Cc3cccs3)c(=O)c2cc1C(=O)N1CCN(c2ccccc2F)CC1 | · | -12.5% | -14.1% | · | 7.1%
CCN1C/C(=C/c2ccc(N3CCOCC3)cc2)C(=O)/C(=C/c2ccc(N3CCOCC3)cc2)C1 | -20.6% | 79.4µM* | -7.8% | -8.3% | 5.5%
O=C(O)c1ccc(N/N=C/c2ccc(-c3ccc(Cl)cc3Cl)o2)cc1 | -8.5% | ? | -5.6% | -7.0% | 1.2%
O=C(NCCc1ccccc1)c1ccc2nc(-c3ccco3)c(-c3ccco3)nc2c1 | ? | -14.5% | 7.08µM* | ? | -2.0%
Cc1ccc(NC(=O)CSc2nc(N)c3c4c(sc3n2)CSC(C)(C)C4)cc1 | -9.6% | -0.9% | -9.2% | -3.0% | 5.6%
Brc1cccc[n+]1CCC[n+]1ccccc1Br | · | 79.4µM* | · | · | ·
C=C1C=C(C(F)F)n2ncc(C(=O)NCCc3ccccc3Cl)c2N1 | · | · | · | 23.3% | ·
NC1=CC(=O)c2cccc3cccc1c23 | -0.5% | · | -6.7% | -10.7% | -1.0%
COc1ccc(C2c3c(n(CCc4ccccc4)cnc3=N)Oc3ccc4ccccc4c32)cc1OC (configuration not stated) | · | · | · | · | 1.3%
